In the supplement of paper PMC6555819:

Experiments:
Assay in all cases: PBM binding z-score (relative to random genomic background probes); higher = stronger binding; sequences stand for … in GC…GCGATTGACAGCGTAGAATGAAGG
[1] = tested on: FXR:RXRa (NR concentration 270 nM, RXRa partner concentration 90 nM)
Outline: (§1)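 Binding buffer was PBS pH 7.4 with 2% milk, 0.02% Triton X-100, 1 mM DTT, 0.2 mg/mL BSA and 0.4 mg/ml salmon testes DNA. In it, ligand-free nuclear receptor dimers were incubated 1 h on custom Agilent 4×180K protein-binding microarrays carrying double-stranded probes. Antibodies against each partner (one per run) detected binding, and z-scores were calculated against random background probes after regression normalization of scanned fluorescence.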

[2] = tested on: LXRa:RXRa (NR concentration 270 nM, RXRa partner concentration 90 nM)
Outline: as §1

[3] = tested on: LXRa homodimer (NR concentration 270 nM)
Outline: as §1

[4] = tested on: LXRb:RXRa (NR concentration 270 nM, RXRa partner concentration 90 nM)
Outline: as §1

[5] = tested on: LXRb homodimer (NR concentration 270 nM)
Outline: as §1

[6] = tested on: PPARa:RXRa (NR concentration 270 nM, RXRa partner concentration 90 nM)
Outline: as §1

[7] = tested on: PPARg:RXRa (NR concentration 180 nM, RXRa partner concentration 90 nM)
Outline: as §1

[8] = tested on: PPARg:RXRa 270nM:90nM, anti-RXR (NR concentration 270 nM, RXRa partner concentration 90 nM)
Outline: as §1

[9] = tested on: PPARg:RXRa 30nM:10nM, anti-RXR (NR concentration 30 nM, RXRa partner concentration 10 nM)
Outline: as §1

[10] = tested on: PPARg:RXRa 90nM:30nM, anti-RXR (NR concentration 90 nM, RXRa partner concentration 30 nM)
Outline: as §1

[11] = tested on: PPARg:RXRa DBDmut IVT, anti-RXR (DBD mutation: RXRa K156A/R161A, NR concentration 270 nM, RXRa partner concentration 90 nM)
Outline: as §1

[12] = tested on: PPARg:RXRa IVT, anti-PPARg (NR concentration 270 nM, RXRa partner concentration 90 nM)
Outline: as §1

[13] = tested on: PPARg DBDmut:RXRa IVT, anti-PPARg (DBD mutation: PPARg1 K132A/R137A, NR concentration 270 nM, RXRa partner concentration 90 nM)
Outline: as §1

[14] = tested on: PPARg DBDmut IVT, anti-PPARg (DBD mutation: PPARg1 K132A/R137A, NR concentration 270 nM)
Outline: as §1

[15] = tested on: PPARg homodimer (NR concentration 180 nM)
Outline: as §1

[16] = tested on: PXR:RXRa (NR concentration 270 nM, RXRa partner concentration 90 nM)
Outline: as §1

[17] = tested on: PXR homodimer (NR concentration 270 nM)
Outline: as §1

[18] = tested on: RARa:RXR (NR concentration 270 nM, RXRa partner concentration 90 nM)
Outline: as §1

[19] = tested on: RARa homodimer (NR concentration 270 nM)
Outline: as §1

[20] = tested on: RARb:RXRa (NR concentration 270 nM, RXRa partner concentration 90 nM)
Outline: as §1

Sequence	PBM binding z-score [1]	PBM binding z-score [2]	PBM binding z-score [3]	PBM binding z-score [4]	PBM binding z-score [5]	PBM binding z-score [6]	PBM binding z-score [7]	PBM binding z-score [8]	PBM binding z-score [9]	PBM binding z-score [10]	PBM binding z-score [11]	PBM binding z-score [12]	PBM binding z-score [13]	PBM binding z-score [14]	PBM binding z-score [15]	PBM binding z-score [16]	PBM binding z-score [17]	PBM binding z-score [18]	PBM binding z-score [19]	PBM binding z-score [20]
ATCGAAAGGCCGTGAGGTGAGTATACAGAAAGGC	0.424	0.135	-0.0346	-0.0132	-0.426	0.369	0.827	0.177	0.199	-0.0286	-0.822	0.492	0.487	1.17	-0.238	0.0278	-0.0636	0.885	0.0649	1.68
GCTAGTTGGTCAGTAAGAGGTCACACACCGGTCG	2.76	3.64	4.57	3.51	0.636	3.99	1.86	2.95	1.14	2.34	0.963	2.75	0.167	0.349	2.96	4.78	1.57	5.53	2.06	3.73
AGAATGAGGTTAAGACCAGGGAAACAGAATACAT	2.32	1.88	-0.015	1.61	-0.233	3.48	2.1	2.15	0.945	1.71	2.74	2.42	1.4	1.16	0.773	1.03	0.319	1.92	0.687	1.85
GCTGCTAGGTCAGGGTGGTCAGCTAACGGGTACG	1.3	1.02	-0.198	0.35	-0.645	2.03	1.63	1.95	-0.181	1.09	2.9	2.83	0.0307	-1.27	1.2	0.451	-0.345	1.03	0.165	3.61
CGTAGTTGGTCAAGGTCACACACGCTATAGGTAC	4.12	3.72	1.39	3.6	0.592	4.13	3.4	3.54	1.47	2.64	1.92	3.93	0.825	0.313	2.32	4.02	1.11	4.18	1.01	4.18
CTCGAAAGGTCGTGCTCAGGTGAGTTTACCAAAC	5.01	4.08	0.0619	3.31	0.366	4.6	1.98	3.86	1.67	2.65	0.999	1.89	0.777	0.0952	3.04	3.93	1.33	4.47	0.43	3.79
GCGACTGGGGGAAAGCAGGTTACCATAAGGTTGG	0.271	0.375	-0.178	1.5	2.74	1.75	0.956	1.47	0.539	1.33	2.14	3.37	1.81	2.84	0.279	0.944	0.0746	1.14	-0.282	0.616
ACTAGCAGGCCAAGTTTGGGGCACTCAAACAAAG	-0.415	-0.546	-0.667	-0.397	-1.03	-0.148	-0.208	-0.509	-0.663	-0.441	0.771	0.921	-0.182	-0.0456	-0.843	-0.333	-0.763	0.00988	-0.881	0.744
TCTGCTAGGTCAACGGTGGTCAGCTAATCTGCTA	3.59	2.75	-0.0402	1.6	-0.0139	3.54	3.35	3.81	2.45	3.42	4.54	4.36	-0.104	-0.365	1.38	1.99	-0.742	2.38	-0.57	4.05
AGTCAAAGTCCATCTAGGTAACGTAAGATATGCT	0.0265	-0.375	0.0157	-0.0801	-0.0793	0.13	0.685	0.325	0.277	0.00564	0.353	2.15	1.24	0.675	-0.173	-0.246	0.131	0.0232	0.0654	1.37
CCTGGTAGGTCAATGGTCAGCTAAAGCAGCTCGC	3.32	2.64	0.425	1.98	0.463	3.77	6.52	6.4	4.37	6.53	4.64	5.35	0.462	-0.453	2.06	1.29	0.146	2.11	1.12	3.63
TCTTGTATATCAACAGGAGGTTAAGAAAGATCGA	0.413	1.42	0.536	1.16	0.307	1.29	0.477	1.5	3.07	2.27	1.71	0.652	1.56	1.04	0.679	1.2	0.265	1.32	0.86	0.806
CCTAGCAAGCCAATCTGGGTCACTCAAGGCTTGA	0.309	0.44	-0.472	0.641	-0.582	3.06	1.85	1.79	-0.259	0.994	3.85	4.86	-0.252	-0.0798	0.973	0.841	-0.371	1.69	-0.371	0.92
CCTACTGGGCCATCAGGTCATCGATATCAACGTT	1.37	1.07	0.687	1.38	-0.672	2.79	3.18	3.65	1.59	3.22	4.21	5.09	-0.466	-0.676	1.03	1.5	-0.0162	2.04	-0.0284	2.39
